Unmarked numbers belong to inactive results. Results filed as inconclusive are left out. Where a call stands in place of a potency, no number is given. Calls of active or inactive are those of the source. Unless noted, the call rests on the fitted dose curve; in most records, active means well fitted curve in the direction sought with a large enough effect; inconclusive means small, poorly fitted or top-dose-only effect, or another doubt; inactive means no such curve, though single readings can be large; an effect the other way counts as inactive or inconclusive.
Tests used:
[1] = molecular target: Lysosomal acid glucosylceramidase (Homo sapiens) (UniProt P04062); assay: Glucocerebrosidase-p2 (AID 348; in the data active means potency below about 10 µM; further: potency means the concentration at half of the fitted maximal effect); conditions: purified GBA, blue fluorogenic substrate, 40 min
Procedure, shortened: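 Compounds titrated from 0.6 nM upwards against 0.2 nM enzyme in pH 5.9 citric acid/KH2PO4, taurocholate, tween-20; blue fluorogenic substrate 80 uM, 40 min room temperature, stopped and read Ex 365/Em 440 for AC50.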

[2] = Stat Signaling Pathway (AID 446; active means well fitted curve in either direction with a large enough effect, not every such curve was filed as active;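 further: ME-180 cervical cancer cells given 40 pM IL-6 alongside compound; SIE-controlled beta-lactamase reporter measured as 460/530 nm FRET emission ratio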)
Procedure, shortened: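 IL-6/STAT signaling read in ME-180 cells via an SIE beta-lactamase reporter. Stimulus was 40 pM IL-6 (its AC50) for 5 hrs, so both activation and inhibition register.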

[3] = molecular target: Glucocorticoid receptor (Homo sapiens) (UniProt P04150); assay: GR-GFP Redistribution (AID 450;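 active means compounds whose dose series gives a full or clear partial fitted curve of increased nuclear translocation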; further: potency means the concentration at half of the fitted maximal effect); conditions: U2OS GR-GFP nuclear translocation, laser cytometry, 2 h
[4] = molecular target: Glucocorticoid receptor (Homo sapiens) (UniProt P04150); assay: GR-EFC Redistribution (AID 451; calls by dose curve; further: potency means the concentration at half of the fitted maximal effect); conditions: CHO-K1 GR-EFC translocation, beta-gal luminescence, 2 h
Procedure, shortened: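 Translocation of GR-ED fusion to nuclear EA restores b-gal, read by luminescence after 1 h room-temperature detection. Engineered CHO-K1 biosensor cells, 1,000/well, exposed 2 h at 37 C to titrations up to 46 uM final.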

[5] = molecular target: Mitogen-activated protein kinase 10 (Mus musculus) (UniProt Q61831); assay: JNK3 AlphaScreen Assay (AID 530; active means well fitted curve in either direction with a large enough effect, not every such curve was filed as active;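 further: kinase came from lysate of stimulated human HepG2 cells; signal reports phosphorylation of biotinylated GST-cJun 1-79 at Ser73 with 10 µM ATP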)
Procedure, shortened: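 Compound titrations were preincubated 15 minutes at room temperature with substrate, antibody and pre-activated JNK3-containing HepG2 lysate. Reactions were started with 10 uM ATP and stopped with EDTA-containing bead buffer for AlphaScreen detection.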

[6] = molecular target: 3',5'-cyclic-AMP phosphodiesterase 4B (Homo sapiens) (UniProt Q07343); assay: qHTS Assay for Inhibitors of PDE-IV (AID 607; active means well fitted activation curve with a large enough effect in the main read-out, with a control signal flat, not every such curve was filed as active)
Procedure, shortened: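 Live HEK293 cells with a modified cyclic nucleotide-gated (CNG) channel report intracellular cAMP via membrane-potential dye fluorescence (ex 535/em 590 nm). Endogenous PDE-IV was targeted. Compounds were tested at up to 22.9 uM final; RO 20-1724 100 uM served as control.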

[7] = molecular target: Cytochrome P450 3A4 (Homo sapiens) (UniProt P08684); assay: qHTS Assay for Activators of Cytochrome P450 3A4 (AID 885); further: nearly all actives have a fitted effect of over 65% in size
Procedure, shortened: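 Quantitative HTS format: compounds preincubated with 20nM human CYP3A4 and Luciferin-PPXE substrate at KM, reaction started by NADPH regeneration, stopped after 60 min, luciferase luminescence read 20 min later.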

[8] = molecular target: Rap guanine nucleotide exchange factor 3 (Homo sapiens) (UniProt O95398); assay: Confirmatory qHTS for antagonist of cAMP-regulated guanine nucleotide exchange factor 3 (EPAC1) (AID 1645880); conditions: EPAC1 Rap1B-BODIPY-GDP exchange, fluorescence; activity, negative = inhibition: at 115 µM (top of the series); further: nearly all actives have a fitted effect of over 55% in size; further: potency means the concentration at half of the fitted maximal effect
Procedure, shortened: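 Nucleotide exchange uses 100 nM EPAC1, 250 nM RAP1B-BODIPY-GDP and 50 uM GDP, with compounds in a concentration-titration series. After 5 min at room temperature, fluorescence (480 nm ex/540 nm em) is read every 5 min for 30 min. Data are normalized to control ATA and DMSO.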

[9] = molecular target: Rap guanine nucleotide exchange factor 4 (Homo sapiens) (UniProt Q8WZA2); assay: Confirmatory qHTS for antagonist of cAMP-regulated guanine nucleotide exchange factor 4 (EPAC2) (AID 1645885); further: nearly all actives have a fitted effect of over 25% in size
[10] = molecular target: Cytochrome P450 3A4 (Homo sapiens) (UniProt P08684); assay: qHTS Assay for Inhibitors and Substrates of Cytochrome P450 3A4 (AID 884); further: potency means the concentration at half of the fitted maximal effect; nearly all actives have a fitted effect of over 50% in size
Procedure, shortened: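 20 nM human CYP3A4 with 25 uM Luciferin-PPXE (at KM) in 200 mM KPO4, preincubated 10 min with compound; NADPH regeneration started a 60 min RT reaction. Luciferin detected by luminescence, normalized to 57 uM ketoconazole as full inhibition.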

[11] = molecular target: Rap guanine nucleotide exchange factor 3 (Homo sapiens) (UniProt O95398); assay: Counterscreen qHTS for antagonist of cAMP-regulated guanine nucleotide exchange factor 3 (EPAC1) (AID 1645888);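 further: fluorescence loss as bound BODIPY-GDP is released from Rap1B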
Procedure, shortened: (§1)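 Rap1B-BODIPY-GDP 250 nM + GDP 50 uM; cpds 7-pt, final 9.74 nM–152 uM (activator mode) or from 7.32 nM upwards (inhibitor mode); RT; FI 480/540 nm at 5 and 30 min, then ± cAMP, reread.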

[12] = molecular target: Rap guanine nucleotide exchange factor 3 (Homo sapiens) (UniProt O95398); assay: Counterscreen qHTS for agonist of cAMP-regulated guanine nucleotide exchange factor 3 (EPAC1) (AID 1645889); further: nearly all actives have a fitted effect of over 40% in size; further: potency means the concentration at half of the fitted maximal effect
Procedure, shortened: as §1

[13] = molecular target: Cytochrome P450 1A2 (Homo sapiens) (UniProt P05177); assay: p450-cyp1a2 (AID 410; calls by dose curve; further: potency means the concentration at half of the fitted maximal effect)
Procedure, shortened: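 Luminescent readout of luciferin formed from Luciferin-ME by human CYP1A2; data normalized against complete inhibition by 57 uM furafylline. Enzyme 20nM, substrate 100uM at Km, 100mM KPO4 buffer, 60 min reaction at room temperature.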

[14] = NFAT Signaling Pathway (AID 444; active means well fitted curve in either direction with a large enough effect, not every such curve was filed as active;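 further: carbachol stimulus at about its EC50 of 1 µM final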); conditions: Jurkat NFAT-bla M1, carbachol, beta-lactamase ratio, 5 h; at 7.69 µM (top of the series) unless noted
Procedure, shortened: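 Read-out: CCF4 FRET ratio (460 nm/530 nm) after 1 h RT dye loading, used for %activity and AC50 from titration series. Cells: Jurkat NFAT-β-lactamase/M1 line, treated with compound plus 1 uM carbachol for 5 h, 37 °C.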

[15] = AP1 Signaling Pathway (AID 357; active means well fitted curve in either direction with a large enough effect, not every such curve was filed as active;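 further: ME-180 reporter cells stimulated with EGF at its EC50 level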); conditions: ME-180 (cervical carcinoma) AP-1-bla reporter, EGF-induced, beta-lactamase ratio, 5 h; at 7.69 µM (top of the series) unless noted
Procedure, shortened: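 AP-1-bla ME-180 cells, Opti-MEM + 0.5% dialyzed FBS, plated overnight 37 °C. Cpd titration + EC50 EGF, 5 h 37 °C. CCF4 2.5 h RT; ex 405, em 460/530 ratio → %activity, AC50.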

[16] = molecular target: Guanine nucleotide-binding protein G(i) subunit alpha-1 (Homo sapiens) (UniProt P63096); assay: qHTS Assay for Inhibitors of RGS12 GoLoco Motif Activity (Green Fluorophore) (AID 879); further: potency means the concentration at half of the fitted maximal effect
Procedure, shortened: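 Fluorescence polarization assay: 50 nM Gαi1 with 10 nM FITC-labeled RGS12 GoLoco peptide in 10 mM Tris pH 7.5, 150 mM NaCl, 0.1 mM GDP, 0.05% NP40, 10 min at room temperature with compound.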

[17] = qHTS Assay for Identification of Small Molecule Antagonists for Thrombopoietin (TPO) Signaling Pathway (AID 918); conditions: TPO-dependent cell signaling reporter, antagonist mode; further: potency means the concentration at half of the fitted maximal effect; nearly all actives have a fitted effect of over 60% in size
Procedure, shortened: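 Ba/F3 (murine, hTPO-R, GPIIb-luc reporter); overnight IL-3 withdrawal; cpd + TPO 26 pM final (EC50); 24 h 37 C/5% CO2; Steadylite luminescence after 10 min RT.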

[18] = molecular target: Pyruvate kinase (Leishmania mexicana) (UniProt Q27686); assay: qHTS Validation Assay for Inhibitors of Leishmania Mexicana Pyruvate Kinase (AID 945)
Procedure, shortened: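 Luminescent ATP detection (PKLight) after a 1 h room-temperature reaction of 0.2 nM LmPYK E451W mutant with 0.5 mM PEP and 0.1 mM ADP at pH 7.2. Activity is normalized to DMSO-only control wells.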

[19] = molecular target: Pyruvate kinase PKM (Homo sapiens) (UniProt P14618); assay: qHTS Assay for Activators of Human Muscle Pyruvate Kinase (AID 954; active means well fitted curve in the direction sought with a large enough effect, not every such curve was filed as active)
Procedure, shortened: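 Enzyme was run at intermediate activity so both inhibitors and activators could be detected. ATP formed from ADP and PEP by 0.1 nM human PKM2 during a 1 h room-temperature incubation was quantified by coupled luciferase luminescence.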

[20] = molecular target: Alpha-galactosidase A (Homo sapiens) (UniProt P06280); assay: Counterscreen for Glucocerebrosidase Inhibitors: qHTS Assay for Human alpha-Galactosidase at pH 4.5 (AID 992)
Procedure, shortened: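 Read-out is 4-methylumbelliferone fluorescence (365 nm excitation, 440 nm emission) after a pH 10 NaOH/glycine stop. Reactions held 2 nM enzyme and 80 uM substrate at pH 4.5 for 20 min at room temperature.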

[21] = molecular target: alpha-glucosidase (Oryza sativa, rice) (UniProt Q653V4); assay: Counterscreen for Glucocerebrosidase Inhibitors: qHTS Assay for Rice alpha-Glucosidase at pH 5.0 (AID 997)
Procedure, shortened: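 Rice alpha-glucosidase (4 nM final) with 400 uM 4-methylumbelliferyl-alpha-D-glucopyranoside in citrate buffer pH 5.0, 20 min at room temperature, stopped at pH 10; fluorescence 365/440 nm, compounds 0.7 nM–77 uM, AC50 from Hill fits.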

[22] = molecular target: Cytochrome P450 2C9 (Homo sapiens) (UniProt P11712); assay: qHTS Assay for Inhibitors and Substrates of Cytochrome P450 2C9 (AID 883); further: nearly all actives have a fitted effect of over 60% in size
Procedure, shortened: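 Turnover of Luciferin-H (100uM, KM) by 10nM human CYP2C9 was measured over 60 min at 37C with NADPH regeneration; inhibitors and some substrates reduce luminescence. Data normalized to sulphaphenazole 57uM.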

[23] = molecular target: Tumor susceptibility gene 101 protein (Homo sapiens) (UniProt Q99816); assay: qHTS Assay for Iinhibitors of HIV-1 Budding by Blocking the Interaction of PTAP/TSG101: Hit Validation (AID 651600); further: potency means the concentration at half of the fitted maximal effect; nearly all actives have a fitted effect of over 70% in size
Procedure, shortened: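 Measuring PTAP–Tsg101 interaction by FP: protein at 10 uM and fluorescent peptide at 50 nM (final), buffer 10 mM HEPES pH 7.5 with 0.15 M NaCl, 3 mM EDTA, 0.1 mM TCEP, 0.01% Tween 20; 20 min incubation, r.t.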

Rap guanine nucleotide exchange factor 3 (Homo sapiens), sequence (O95398 whole entry, looked up): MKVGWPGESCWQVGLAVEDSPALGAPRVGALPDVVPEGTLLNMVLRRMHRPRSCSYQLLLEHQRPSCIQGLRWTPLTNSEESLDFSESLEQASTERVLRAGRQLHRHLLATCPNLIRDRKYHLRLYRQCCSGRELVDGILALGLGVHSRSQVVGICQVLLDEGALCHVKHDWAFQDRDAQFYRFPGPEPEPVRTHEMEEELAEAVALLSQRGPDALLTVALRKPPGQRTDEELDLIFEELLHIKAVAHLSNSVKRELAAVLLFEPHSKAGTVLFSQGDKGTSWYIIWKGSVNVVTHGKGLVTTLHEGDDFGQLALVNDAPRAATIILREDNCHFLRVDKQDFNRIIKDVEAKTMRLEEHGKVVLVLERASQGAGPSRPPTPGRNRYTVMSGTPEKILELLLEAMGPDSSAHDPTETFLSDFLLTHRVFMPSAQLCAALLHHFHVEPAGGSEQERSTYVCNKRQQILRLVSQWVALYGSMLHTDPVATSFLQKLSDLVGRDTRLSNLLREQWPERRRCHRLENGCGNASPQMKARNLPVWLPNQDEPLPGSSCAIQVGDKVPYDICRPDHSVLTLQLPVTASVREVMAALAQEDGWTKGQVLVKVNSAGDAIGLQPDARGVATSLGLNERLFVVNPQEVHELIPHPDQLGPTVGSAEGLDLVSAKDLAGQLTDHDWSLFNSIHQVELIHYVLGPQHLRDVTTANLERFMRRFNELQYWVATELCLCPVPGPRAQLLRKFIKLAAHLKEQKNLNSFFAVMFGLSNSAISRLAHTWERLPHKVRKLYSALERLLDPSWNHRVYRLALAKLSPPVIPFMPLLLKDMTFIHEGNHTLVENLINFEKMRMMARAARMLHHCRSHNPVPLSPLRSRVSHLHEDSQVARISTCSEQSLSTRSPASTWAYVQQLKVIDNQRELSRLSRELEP
Rap guanine nucleotide exchange factor 4 (Homo sapiens), sequence (Q8WZA2 whole entry, looked up): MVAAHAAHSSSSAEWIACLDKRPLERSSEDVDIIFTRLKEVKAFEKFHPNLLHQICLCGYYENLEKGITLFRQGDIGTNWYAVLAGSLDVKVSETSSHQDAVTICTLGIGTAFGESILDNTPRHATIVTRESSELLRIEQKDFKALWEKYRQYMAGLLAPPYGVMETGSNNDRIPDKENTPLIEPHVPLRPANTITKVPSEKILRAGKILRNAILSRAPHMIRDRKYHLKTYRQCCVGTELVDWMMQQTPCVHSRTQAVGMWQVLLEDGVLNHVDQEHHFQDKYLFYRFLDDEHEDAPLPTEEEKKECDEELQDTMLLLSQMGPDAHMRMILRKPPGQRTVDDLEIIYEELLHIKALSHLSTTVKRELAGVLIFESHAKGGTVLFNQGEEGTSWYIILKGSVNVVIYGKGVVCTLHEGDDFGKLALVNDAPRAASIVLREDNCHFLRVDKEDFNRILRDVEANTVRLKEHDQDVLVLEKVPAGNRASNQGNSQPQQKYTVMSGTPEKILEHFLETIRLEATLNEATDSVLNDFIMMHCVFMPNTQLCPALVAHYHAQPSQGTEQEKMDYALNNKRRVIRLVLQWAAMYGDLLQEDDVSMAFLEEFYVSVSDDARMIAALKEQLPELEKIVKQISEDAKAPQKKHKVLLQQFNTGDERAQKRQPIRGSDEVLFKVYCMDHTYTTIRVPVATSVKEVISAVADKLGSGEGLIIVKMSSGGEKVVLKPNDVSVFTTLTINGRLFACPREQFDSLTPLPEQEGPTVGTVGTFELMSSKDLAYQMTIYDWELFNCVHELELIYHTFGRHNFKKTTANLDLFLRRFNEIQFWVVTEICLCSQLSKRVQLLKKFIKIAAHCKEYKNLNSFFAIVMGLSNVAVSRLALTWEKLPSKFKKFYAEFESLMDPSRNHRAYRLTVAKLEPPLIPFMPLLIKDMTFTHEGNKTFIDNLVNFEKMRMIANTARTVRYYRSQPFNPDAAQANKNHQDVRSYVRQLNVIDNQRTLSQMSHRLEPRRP
Cytochrome P450 3A4 (Homo sapiens), sequence (P08684 whole entry, looked up): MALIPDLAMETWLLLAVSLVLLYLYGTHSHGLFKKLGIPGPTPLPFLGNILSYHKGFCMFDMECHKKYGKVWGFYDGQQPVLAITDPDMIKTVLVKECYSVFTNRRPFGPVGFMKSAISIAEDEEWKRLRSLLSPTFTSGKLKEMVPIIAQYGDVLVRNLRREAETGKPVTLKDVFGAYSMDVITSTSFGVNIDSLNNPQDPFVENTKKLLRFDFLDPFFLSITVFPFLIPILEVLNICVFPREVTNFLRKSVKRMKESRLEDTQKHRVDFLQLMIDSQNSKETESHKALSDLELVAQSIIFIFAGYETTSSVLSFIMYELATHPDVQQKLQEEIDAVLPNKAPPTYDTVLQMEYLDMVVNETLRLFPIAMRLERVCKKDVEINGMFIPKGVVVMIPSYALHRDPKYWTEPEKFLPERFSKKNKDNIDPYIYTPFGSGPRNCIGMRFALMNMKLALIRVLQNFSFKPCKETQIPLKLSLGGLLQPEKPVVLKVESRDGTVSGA
Glucocorticoid receptor (Homo sapiens), sequence (P04150 whole entry, looked up, the tested form may be a part): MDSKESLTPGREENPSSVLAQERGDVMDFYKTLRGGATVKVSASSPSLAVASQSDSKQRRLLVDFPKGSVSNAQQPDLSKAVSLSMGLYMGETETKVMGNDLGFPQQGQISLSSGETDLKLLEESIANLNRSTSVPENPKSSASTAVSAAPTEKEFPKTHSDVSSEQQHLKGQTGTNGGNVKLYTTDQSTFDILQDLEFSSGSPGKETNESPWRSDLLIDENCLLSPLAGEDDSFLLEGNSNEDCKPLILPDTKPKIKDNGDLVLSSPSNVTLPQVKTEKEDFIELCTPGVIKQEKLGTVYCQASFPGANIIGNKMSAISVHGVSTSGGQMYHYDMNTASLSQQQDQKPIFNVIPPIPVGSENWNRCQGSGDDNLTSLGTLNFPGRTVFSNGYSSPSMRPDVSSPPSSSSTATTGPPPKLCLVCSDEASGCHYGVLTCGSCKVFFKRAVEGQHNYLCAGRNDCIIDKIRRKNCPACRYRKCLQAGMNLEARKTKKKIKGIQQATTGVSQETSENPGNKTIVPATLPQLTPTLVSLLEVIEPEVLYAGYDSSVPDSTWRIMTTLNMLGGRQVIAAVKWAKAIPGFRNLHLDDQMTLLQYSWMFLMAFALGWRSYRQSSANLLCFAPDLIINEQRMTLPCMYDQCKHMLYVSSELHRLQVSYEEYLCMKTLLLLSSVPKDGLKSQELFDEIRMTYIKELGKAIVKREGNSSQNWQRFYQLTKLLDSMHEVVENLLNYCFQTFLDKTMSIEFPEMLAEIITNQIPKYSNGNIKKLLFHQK
Lysosomal acid glucosylceramidase (Homo sapiens), sequence (P04062 whole entry, looked up): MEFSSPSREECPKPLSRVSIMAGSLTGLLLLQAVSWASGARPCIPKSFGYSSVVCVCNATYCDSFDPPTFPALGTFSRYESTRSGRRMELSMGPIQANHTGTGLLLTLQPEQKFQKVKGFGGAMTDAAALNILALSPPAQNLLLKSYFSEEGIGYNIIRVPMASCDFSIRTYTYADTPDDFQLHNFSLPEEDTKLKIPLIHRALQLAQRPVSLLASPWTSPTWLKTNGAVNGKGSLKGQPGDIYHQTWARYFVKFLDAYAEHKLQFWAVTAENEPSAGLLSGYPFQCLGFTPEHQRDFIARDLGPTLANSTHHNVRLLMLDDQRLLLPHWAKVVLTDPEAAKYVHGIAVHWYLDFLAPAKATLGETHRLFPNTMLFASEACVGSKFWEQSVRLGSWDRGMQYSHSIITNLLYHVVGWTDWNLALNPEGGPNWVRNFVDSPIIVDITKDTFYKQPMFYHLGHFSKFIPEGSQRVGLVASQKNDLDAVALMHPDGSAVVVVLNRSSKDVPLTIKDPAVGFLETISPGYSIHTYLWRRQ
3',5'-cyclic-AMP phosphodiesterase 4B (Homo sapiens), sequence (Q07343 whole entry, looked up): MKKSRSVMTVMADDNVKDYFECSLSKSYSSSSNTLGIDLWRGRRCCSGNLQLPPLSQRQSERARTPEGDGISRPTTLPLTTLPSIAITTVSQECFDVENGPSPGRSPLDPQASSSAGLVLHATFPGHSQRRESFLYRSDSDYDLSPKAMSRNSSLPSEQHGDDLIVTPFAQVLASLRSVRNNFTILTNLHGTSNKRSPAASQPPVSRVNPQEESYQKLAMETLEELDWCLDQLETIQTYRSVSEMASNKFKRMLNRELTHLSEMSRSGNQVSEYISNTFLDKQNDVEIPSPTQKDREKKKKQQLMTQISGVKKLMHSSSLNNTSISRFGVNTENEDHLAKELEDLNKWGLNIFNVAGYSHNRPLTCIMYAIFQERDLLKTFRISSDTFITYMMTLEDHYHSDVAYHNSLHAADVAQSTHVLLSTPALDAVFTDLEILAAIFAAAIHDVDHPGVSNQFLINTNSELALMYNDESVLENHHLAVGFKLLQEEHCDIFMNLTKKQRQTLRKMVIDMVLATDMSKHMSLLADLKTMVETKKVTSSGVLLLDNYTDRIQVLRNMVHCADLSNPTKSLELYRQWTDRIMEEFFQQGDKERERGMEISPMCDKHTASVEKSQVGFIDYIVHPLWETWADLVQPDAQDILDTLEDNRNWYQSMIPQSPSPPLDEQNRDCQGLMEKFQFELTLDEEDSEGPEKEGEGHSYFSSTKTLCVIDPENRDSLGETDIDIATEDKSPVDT
Cytochrome P450 1A2 (Homo sapiens), sequence (P05177 whole entry, looked up): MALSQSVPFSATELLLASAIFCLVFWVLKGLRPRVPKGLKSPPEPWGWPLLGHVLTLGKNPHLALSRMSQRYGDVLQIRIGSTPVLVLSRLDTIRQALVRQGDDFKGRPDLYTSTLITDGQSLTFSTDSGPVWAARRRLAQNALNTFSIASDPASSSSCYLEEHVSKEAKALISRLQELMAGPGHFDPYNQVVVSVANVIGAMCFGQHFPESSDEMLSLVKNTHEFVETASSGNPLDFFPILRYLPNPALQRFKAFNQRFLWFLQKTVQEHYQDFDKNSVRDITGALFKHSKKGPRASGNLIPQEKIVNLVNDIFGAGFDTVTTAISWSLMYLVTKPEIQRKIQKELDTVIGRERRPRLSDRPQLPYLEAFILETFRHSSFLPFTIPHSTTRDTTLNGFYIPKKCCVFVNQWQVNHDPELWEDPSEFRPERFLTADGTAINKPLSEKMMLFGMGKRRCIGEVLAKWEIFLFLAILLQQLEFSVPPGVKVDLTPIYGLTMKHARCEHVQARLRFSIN

COc1cccc(Nc2ncc3nc(-c4cc(F)cc(F)c4)c(=O)n(CCC#N)c3n2)c1
Potency [1]: > 11.4 µM
outcome [2]: inactive
Potency [3]: > 9.22 µM
Potency [4]: > 46 µM
Potency [5]: inactive
Potency [6]: inactive
outcome [7]: inactive
Potency [8]: inactive
Potency [9]: inactive

Cn1c(N)c(C(=O)COC(=O)c2cc(-c3ccco3)nc3ccccc23)c(=O)n(C)c1=O
Potency [10]: 25.1 µM (active)
outcome [7]: inactive
Potency [8]: 47.8 µM (active)
Potency [9]: inactive
Potency [11]: inactive
Potency [12]: inactive

CCCCN1C(=O)/C(=C/C=C2/CC(C)(C)CN2C)SC1=S
Potency [8]: inactive
Potency [11]: inactive

CN(C)c1ncc2nc(CCc3ccccc3)c(=O)n(-c3ccccc3)c2n1
Potency [1]: > 11.4 µM
Potency [13]: 0.794 µM (active)
activity change, negative = inhibition [14]: 12.7%
outcome [2]: inactive
Potency [3]: > 9.22 µM
Potency [4]: > 46 µM
Potency [5]: inactive
Potency [10]: 6.31 µM (active)
outcome [7]: inactive
Potency [8]: inactive
Potency [9]: inactive

CC(=O)[C@@]1(O)Cc2c(O)c3c(c(O)c2[C@H](O[C@H]2C[C@H](N)[C@H](O)[C@H](C)O2)C1)C(=O)c1ccccc1C3=O
activity change, negative = inhibition [15]: -110% [at 38 µM] (active)
Potency [13]: 20 µM (active)
activity change, negative = inhibition [14]: -116% [at 38 µM] (active)
Potency [4]: > 46 µM
Potency [5]: inactive
Potency [6]: inactive
Potency [16]: 0.02 µM (active)
Potency [17]: 0.0251 µM (active)
outcome [18]: inactive
outcome [19]: inactive
outcome [20]: inactive
outcome [21]: inactive
Potency [8]: inactive
Potency [9]: inactive
activity change, negative = inhibition [11]: 128% [at 30.8 µM]
Potency [12]: 12.6 µM (active)

COC(=O)c1ccccc1-c1c2ccc(=N)cc-2oc2cc(N)ccc12
Potency [8]: inactive
Potency [11]: inactive

COc1cccc(Nc2ncc3nc(-c4ccc(F)cc4)c(=O)n(CCC#N)c3n2)c1
Potency [1]: > 11.4 µM
activity change, negative = inhibition [14]: -6.29%
outcome [2]: inactive
Potency [3]: > 9.22 µM
Potency [4]: > 46 µM
Potency [5]: inactive
Potency [6]: inactive
Potency [22]: inactive
Potency [10]: 3.16 µM (active)
outcome [7]: inactive
Potency [8]: inactive
Potency [9]: inactive

O=C(OCCN1C(=O)c2cccc3c(N4CCOCC4)ccc(c23)C1=O)c1ccc(Cl)cc1Cl
Potency [23]: 4.61 µM (active)
Potency [8]: inactive
Potency [9]: inactive
activity change, negative = inhibition [11]: 68.2% [at 30.8 µM]

— PubChem BioAssay (NCATS)
